High-throughput results deposited in PubChem BioAssay by National Center for Advancing Translational Sciences (NCATS).
Shown are actives, neighbours in structure and some others; about 1.8% of the full set was active somewhere.
GLP-1R inv ag – GLP-1 receptor (human) inverse agonism; P43220; HEK293 GLP-1R CRE-luciferase, luminescence, 24 h; GLP-1R form is constitutively active; Potency, µM (top dose mostly 38.3 µM), for inactives: at the highest dose activity change, negative = inhibition, usual class: inhibitors; 410,000 compounds, 1.6% hits; AID 624417; note: % is set by controls: 0 for no effect and ±100 for the full control effect; nearly all actives have a fitted effect of over 55% in size
Target sequence (P43220 whole entry, looked up): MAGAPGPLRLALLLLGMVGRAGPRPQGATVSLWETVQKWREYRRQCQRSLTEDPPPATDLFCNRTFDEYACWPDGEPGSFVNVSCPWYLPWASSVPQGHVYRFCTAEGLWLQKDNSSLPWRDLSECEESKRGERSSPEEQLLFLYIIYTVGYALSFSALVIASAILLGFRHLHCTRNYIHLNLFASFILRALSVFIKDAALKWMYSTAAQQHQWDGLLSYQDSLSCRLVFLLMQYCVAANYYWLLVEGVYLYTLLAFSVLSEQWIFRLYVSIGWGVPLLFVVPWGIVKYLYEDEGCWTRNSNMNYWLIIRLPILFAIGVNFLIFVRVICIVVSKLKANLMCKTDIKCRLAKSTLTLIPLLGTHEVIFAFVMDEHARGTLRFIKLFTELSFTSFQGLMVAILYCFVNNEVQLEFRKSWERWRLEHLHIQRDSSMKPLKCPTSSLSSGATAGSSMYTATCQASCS
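Seeding at 200 cells/uL, 12 h culture, 24 hr compound treatment, then luciferase reagent and a luminescence read; cells are HEK293 stably expressing a constitutively active GLP-1R plus cAMP-responsive luciferase.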
KAT2A inh – GCN5L2 (KAT2A) acetyltransferase inhibition; Q92830; GCN5L2 HAT assay, ThioGlo1 CoA-SH fluorescence; Potency, µM (top dose mostly 58.9 µM), for inactives: at the highest dose activity change, negative = inhibition, most hits filed as inhibitors; 390,000 compounds, 0.21% hits; AID 504327; note: % is set by controls: 0 for no effect and ±100 for the full control effect
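Fluorescence readout, Ex340nm/Em540nm: ThioGlo1 (50uM final) reacts with free CoA thiol released as 20nM GCN5L2 acetylates H3(1-25) peptide (75uM) using acetyl-CoA (70uM). Compound and enzyme sat 15 min beforehand; 20 min room-temperature reaction.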
GLP-1R agonist – GLP-1 receptor (human) agonism; HEK293 GLP-1R CRE-luciferase, luminescence, 4-6 h; cells express a hypersensitive GLP-1R form; 380,000 compounds, 0.007% hits; Potency, µM (titrated, usually from 45.6 µM), without a hit: at the top dose activation, hits mostly activators; P43220; AID 624172; note: % of control where 0% means no effect
RGS4 inhibitor – human RGS4 inhibition; Transcreener GDP fluorescence polarization, RGS4-accelerated GTP hydrolysis; Potency, µM (doses to about 114 µM), inactives show top-dose activity change, negative = inhibition, usual class: inhibitors; 390,000 compounds, 0.039% hits; note: % is set by controls: 0 for no effect and ±100 for the full control effect; nearly all actives have a fitted effect of over 75% in size
Target sequence (P49798 whole entry, looked up): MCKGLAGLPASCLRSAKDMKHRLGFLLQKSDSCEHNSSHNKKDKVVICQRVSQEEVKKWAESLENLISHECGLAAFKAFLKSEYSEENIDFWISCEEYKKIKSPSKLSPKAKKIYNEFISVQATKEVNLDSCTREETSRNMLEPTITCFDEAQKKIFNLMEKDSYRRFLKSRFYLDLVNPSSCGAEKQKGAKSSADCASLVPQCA
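MLSMR compounds (23 nl, pin-transferred) preincubated 10 min at room temperature with a 500nM (2x) first reagent, then RGS4 at 900nM (2x) plus Transcreener GDP mix added; fluorescence polarization (620/688 nm) read before and after 90 min at 30 °C.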
HEK293 tox – cytotoxic in the GLP-1 receptor inverse agonist counter-screen; HEK293 cAMP-luciferase reporter cells, luminescence, 24 h; Potency, µM (highest dose often 38.3 µM), inactives show at the highest dose activity change, negative = inhibition, most hits filed as inhibitors; AID 624418; 410,000 compounds, 0.13% hits;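 note: loss of luciferase light is scored as toxicity; % is set by controls: 0 for no effect and ±100 for the full control effect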
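Here, cytotoxicity is scored as loss of luminescence. The MLSMR collection was tested on cells seeded in medium containing 10% Nu serum, with a 24 hr compound exposure preceded by 12 hours of culture.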
PTHR1 ag – agonists of human PTHR1 parathyroid hormone receptor; Q03431; HEK293 GP2 PTHR1 cells, GloSensor cAMP luminescence, 1 h; Potency, µM (doses to about 115 µM), for inactives: at the highest dose activation, usual class: activators; 410,000 compounds, 0.075% hits; note: nearly all actives have a fitted effect of over 55% in size
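HEK-293-derived GP2 cells expressing PTHR1 and a GloSensor cAMP reporter, 3,000/well, plated overnight, given luciferin plus IBMX (each 0.5 mM as added) for 1 h at 37 °C, then compound for 1 h at 37 °C. Luminescence was read after 15 min at room temperature.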
* = called active by the depositor; i = inactive; u = inconclusive; x = not tested or not shown; ! = not active in a repeat; [ ] = remark or other dose. Calls come from the whole dose curve; as a rule, active = well fitted curve in the direction sought with a large enough effect; inconclusive = small, poorly fitted or top-dose-only effect, or another doubt; inactive = no such curve, though single readings can be large; an effect the other way counts as inactive or inconclusive. Potency is the fitted concentration of half-maximal effect.

SMILES | GLP-1R inv ag | KAT2A inh | GLP-1R agonist | RGS4 inhibitor | HEK293 tox | PTHR1 ag
CCN(CC)CCNC1=NCCn2c1cc1cc(OC)ccc12 | 2.8µM* | -6% | -2% | -28%[56.9 µM] | 13% | -8%[57.5 µM]
CCN1/C(=C/c2ccc3cc(C)ccc3[n+]2CC)Sc2ccccc21 | u | -18% | -6% | -37% | -20% | -67%
COc1ccccc1-c1cncnc1N1CCN(C)CC1 | x | -5% | x | x | x | x
Cc1occc1-c1n[nH]c(=S)n1C | 20% | -9% | 4% | -23% | 16% | i
CCN(Cc1ccccc1)c1ccccc1 | 3% | x | 18% | 7% | -5% | 0%
COc1ccc(CNC(=O)C(c2ccc(C)o2)N(C(=O)c2csnn2)c2ccc(C(C)C)cc2)cc1 (stereo not given) | 10µM* | -3% | -3% | -26% | -7% | 8%[57.5 µM]
O=[N+]([O-])c1ccc(N=Nc2ncc[nH]2)cc1 | u | -23% | -2% | -15% | 5.6µM* | -14%
Cc1ccc(Cc2c(-c3cccc(Cl)c3)nc3cc(C)c(Br)c(C)n23)cc1 | 3.2µM* | x | 1% | x | 6% | -4%
COc1ccc2c(c1OC)C(=O)N1C2SC(C)(C)[C@H]1C(=O)NC1CCCC1 (stereo not given in full) | u | 32µM* | 21% | 28% | -20% | -22%
Cc1c(Cl)c([N+](=O)[O-])nn1Cc1ccc(C(=O)N/N=C\c2cccc(Br)c2)o1 | 10µM* | -7% | -5% | -19% | -15% | -3%
Cc1ccc(S(=O)(=O)N2CCC(C(=O)OCC(=O)Nc3cc(S(C)(=O)=O)ccc3Cl)CC2)cc1C | 11% | -4% | 2% | 4% | -2% | i
Cc1cc(Br)ccc1NC(=O)CN(C)C(=O)C1CCN(c2ncnc3sc(C)c(C)c23)CC1 | 3.2µM* | x | -17% | 35% | -31% | -5%
COc1ccc(O)c(-c2c(-c3ccc(Cl)cc3)n[nH]c2C)c1 | 10µM* | -2% | 4% | 10% | 13% | 5%
COc1ccc(Br)cc1[C@H]1[C@@H]2C=CCC[C@@]2(C)C(=O)N1Cc1ccccc1 | 4.5µM* | -12% | 5% | 3% | -15% | -24%
COc1ccc(CNc2nc(-c3ccc(OC)cc3)cc(C(F)(F)F)n2)cc1 | 6.3µM* | -17% | -1% | 25% | 31% | -42%
Cc1sc(-c2cc3c([nH]c2=O)CC(c2ccccc2)CC3=O)nc1-c1ccc(Cl)cc1 (stereo not given) | 1.3µM* | -6% | x | -9% | u | 18%
COc1ccc(OCC(O)CNC(C)c2ccccc2)cc1 (stereo not given) | -24% | -3% | 3% | 9% | 4% | i
Cc1ccccc1CNC(=O)c1ccc(CS(=O)Cc2ccc(Cl)cc2)o1 (stereo not given) | -13% | -3% | x | 12% | 4% | -27%
Cc1ccc(Cn2nnnc2CN2CCC(c3nc4ccc(Cl)cc4[nH]3)CC2)cc1 | 11µM* | -2% | -13% | 1% | 15% | -18%
Cc1ccc(S(=O)(=O)c2nnn3c2nc(NC2CCCCC2)c2sccc23)cc1C | 14% | 6% | x | 14% | 2% | -39%
COc1ccc(OC)c(NC(=O)c2ccc(CN3CCc4ccccc4C3)cc2)c1 | 11µM* | -12% | 2% | -3% | 2% | i
CCc1ccc([C@@H]2C[C@H]3[C@@H](CN2S(=O)(=O)c2ccc(C)cc2)C(=O)C[C@@H](c2ccc(Cl)cc2)N3S(=O)(=O)c2ccc(C)cc2)cc1 | 1% | x | -3% | x | 4% | -3%
O=C(CNC(=S)N(Cc1ccccc1)Cc1ccccc1F)NCCc1ccc(Cl)cc1 | 4µM* | -11% | 8% | 3% | -29% | -34%
CCOC(=O)C1=C(CNCc2ccc(C)cc2)NC(=O)NC1c1ccc(OC)cc1 (stereo not given) | 13µM* | -9% | 10% | -10% | u | -12%
COC(=O)c1cc2sccc2n1CC(=O)Nc1ccc(OC)c(OC)c1 | 6% | -13% | x | 19% | 1% | i
SMILES | GLP-1R inv ag | KAT2A inh | GLP-1R agonist | RGS4 inhibitor | HEK293 tox | PTHR1 ag
O=C(c1ccco1)N1CCN(c2nc(C3CC3)nc3c2nnn3Cc2ccccc2Cl)CC1 | 10µM* | -8% | 7% | 22%[11.4 µM] | 3% | -18%
O=C1C=C(c2ccccc2Oc2ccccc2)C[C@@H](c2ccc(F)cc2)C1 | u | x | 12% | x | 1% | i
Clc1ccc2nc(C3CCN(Cc4nnnn4C4CCCCC4)CC3)[nH]c2c1 | u | -2% | 5% | 54% | -6% | i
COc1cc(Cl)c(NC2=CC(=O)C(=O)c3ccccc32)c(OC)c1 | -10% | -9% | -1% | -1% | -25% | -18%
CC(C)(C)OC(=O)N1CCC(c2c(C(=O)Nc3cccc(C(F)(F)F)c3)cnn2-c2ccc(F)cc2F)CC1 | 5µM* | -6% | x | -10% | 4% | i
Cn1cccc1C(=O)N1CCC[C@@]2(CCN(C(=O)Nc3cccc(C#N)c3)C2)C1 | x | -10% | x | x | x | x
Cc1ccc(-c2ccc(/C=N/N3C(=O)C4C5C=CC(C6CC56)C4C3=O)o2)c([N+](=O)[O-])c1 (stereo not given) | 3.5µM* | -23% | 2% | -6%[11.4 µM] | -27% | -14%
Cc1ccccc1Nc1nc(N)c(C(=O)c2ccccc2Cl)s1 | u | 0% | x | -4% | -5% | -28%
Cc1ccc(C2(c3noc(CN(C)CC4CCCCO4)n3)CCCC2)cc1 (stereo not given) | u | -1% | 2% | 19% | -2% | -44%
COc1cccc(/C=N/Nc2cc(-n3nc(C)cc3-c3ccccc3)ncn2)c1O | 3.5µM* | -4% | -33% | -34% | 2.2µM* | -32%
Cc1oc(-c2ccc(C(=O)N(C)Cc3ccccc3)cc2)nc1CN1CCc2ccccc21 | 11µM* | -10% | 13% | -3% | 0% | -17%
CC(C)CNC(=O)C1(C)CCN1C(=O)c1ccc(C(C)(C)C)cc1 (stereo not given) | -19% | x | -1% | x | 0% | -30%
CCOc1ccccc1CNC(=O)c1ccc(-c2nc(CSc3ccc(C)cc3)c(C)o2)cc1 | 4% | -2% | x | 13% | 8% | i
